Hits are enriched below; roughly 16% of the tested compounds scored in any of these assays.
miR-21 reporter: qHTS Assay for Modulators of miRNAs and/orActivators of miR-21 | HeLa miR-21 FLuc reporter, luciferase, 48 h | Potency, µM (doses to about 38.3 µM), for the others: top-dose activity change, positive = activation, usual class: activators | 340,000 tested, under 10 active | AID 2288, 2010;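 note: % of control where 0% means no effect; miR-21 action dims this reporter so a rising signal means less miR-21 action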
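Luminescence from a firefly luciferase reporter carrying a miR-21 binding site downstream, stably expressed under a CMV promoter in HeLa cells that make miR-21 endogenously, reports miRNA modulation after 48 h compound exposure up to approximately 40uM final.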
TDP1 block: qHTS Assay for Inhibitors of Tyrosyl-DNA Phosphodiesterase (TDP1). Tyrosyl-DNA phosphodiesterase 1 (Homo sapiens), Q9NUW8. recombinant TDP1, AlphaScreen DNA substrate cleavage. Potency, µM (series often up to 130 µM), without a hit: top-dose activity change, negative = inhibition, actives largely listed as inhibitors. hit rate 0.28% among 350,000. AID 485290, 2010; note: potency is the fitted concentration of half-maximal effect; % is set by controls: 0 for no effect and ±100 for the full control effect; nearly all actives have a fitted effect of over 40% in size
Target sequence (Q9NUW8 whole entry, looked up): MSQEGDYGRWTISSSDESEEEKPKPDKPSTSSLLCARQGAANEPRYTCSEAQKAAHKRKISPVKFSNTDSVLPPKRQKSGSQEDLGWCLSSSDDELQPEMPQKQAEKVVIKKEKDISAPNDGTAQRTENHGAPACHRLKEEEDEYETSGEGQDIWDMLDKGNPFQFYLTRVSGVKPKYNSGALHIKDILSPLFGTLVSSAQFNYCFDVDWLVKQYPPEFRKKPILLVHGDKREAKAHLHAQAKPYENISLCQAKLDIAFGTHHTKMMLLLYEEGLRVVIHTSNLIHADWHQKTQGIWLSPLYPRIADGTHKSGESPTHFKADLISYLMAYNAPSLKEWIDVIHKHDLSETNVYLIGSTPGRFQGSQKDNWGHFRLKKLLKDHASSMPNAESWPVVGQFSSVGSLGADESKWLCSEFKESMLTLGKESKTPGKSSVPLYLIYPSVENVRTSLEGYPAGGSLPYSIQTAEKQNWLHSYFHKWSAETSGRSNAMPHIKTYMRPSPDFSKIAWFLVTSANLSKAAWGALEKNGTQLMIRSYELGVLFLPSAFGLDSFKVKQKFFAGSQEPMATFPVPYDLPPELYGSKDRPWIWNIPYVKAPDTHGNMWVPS
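Recombinant human Tdp1 (E. coli-expressed, 1 nM final) preincubated with compounds 15 min at room temperature, then 5'-biotin/3'-phosphotyrosine-FITC DNA substrate (15 nM final) added for 5 min. AlphaScreen beads (10 ug/ml final) added 10 min; cleavage lowers signal.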
uPA generation: qHTS for Inhibitors of Cell Surface uPA Generation | cell surface uPA generation assay, qHTS | Potency, µM (top dose mostly 38.3 µM), without a hit: at the top dose activity change, negative = inhibition, hits mostly inhibitors | hit rate 0.31% among 330,000 | AID 540303, 2011; active = well fitted inhibition curve with a large enough effect; inconclusive = small, poorly fitted or top-dose-only effect; inactive = no such curve, though single readings can be large or run the other way; tested in mouse RAW 264.7 cells; note: potency is the fitted concentration of half-maximal effect; % is set by controls: 0 for no effect and ±100 for the full control effect; nearly all actives have a fitted effect of over 55% in size
TDP1 cell CPT: qHTS for Inhibitors of human tyrosyl-DNA phosphodiesterase 1 (TDP1): qHTS in cells in presence of CPT; chicken DT40 Tdp1-/-;hTDP1 cells + 20 nM CPT, ATP luminescence, 48 h; Potency, µM (series often up to 46.2 µM), for inactives: at the top dose activity change, negative = growth inhibition, most hits filed as inhibitors; hit rate 12% among 420,000; AID 686979, 2013; note: potency is the fitted concentration of half-maximal effect; % is set by controls: 0 for no effect and ±100 for the full control effect; nearly all actives have a fitted effect of over 55% in size
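Chicken DT40 Tdp1-/- cells complemented with human TDP1, 400 cells/well, exposed to compounds plus 20 nM camptothecin for at least 48 h at 37 C; viability read as ATP content by CellTiter-Glo luminescence.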
TDP1 cell noCPT: qHTS for Inhibitors of human tyrosyl-DNA phosphodiesterase 1 (TDP1): qHTS in cells in absence of CPT | DT40 Tdp1-/- hTDP1 cells, no CPT, ATP luminescence, 48 h | Potency, µM (top dose mostly 46.2 µM), without a hit: at the highest dose activity change, negative = growth inhibition, usual class: inhibitors | hit rate 15% among 420,000; note: potency is the fitted concentration of half-maximal effect; % is set by controls: 0 for no effect and ±100 for the full control effect; nearly all actives have a fitted effect of over 55% in size
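Luminescent ATP content (CellTiter-Glo) served as the growth readout. Knockout chicken DT40 cells expressing human TDP1 were exposed to compounds without camptothecin for a minimum 48 hr at 37 °C.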
Active calls of the source: *; [ ] = remark or other dose. Unless noted, calls come from the whole dose curve; as a rule, active = well fitted curve in the direction sought with a large enough effect; inconclusive = small, poorly fitted or top-dose-only effect, or another doubt; inactive = no such curve, though single readings can be large; an effect the other way counts as inactive or inconclusive.

For COc1ccc(CCNC(=O)c2ccc(CNc3nc(=S)[nH]c4ccccc34)cc2)cc1OC the results were miR-21 reporter 7%, TDP1 block 0%, uPA generation 0%, TDP1 cell CPT 15µM* and TDP1 cell noCPT inconclusive.
CCCn1c(NCc2ccccc2NS(=O)(=O)c2ccc(C)cc2)nc2ccccc21 was read as miR-21 reporter 20%, TDP1 block 5%, uPA generation -9%, TDP1 cell CPT inconclusive and TDP1 cell noCPT 16µM*.
`Cc1ccc(C(=O)NC2CCN(S(=O)(=O)c3ccc(F)cc3)CC2)cc1` gave miR-21 reporter -5%, uPA generation 11%, TDP1 cell CPT -16% and TDP1 cell noCPT 8%.
Screening CC[C@@H](C)[C@@H]1CN([C@@H](C)CN2CCC[C@H]2CN2C(N)=NC[C@H]2CC(C)C)C(=N)N1CCCC1CCCC1 returned TDP1 block -6%, uPA generation 5%, TDP1 cell CPT inconclusive and TDP1 cell noCPT 23µM*.
COc1cc(NC(=O)C(CC(C)C)NS(=O)(=O)c2ccc3c(c2)oc(=O)n3C)c(C(=O)O)cc1OC (stereo not given) was read as miR-21 reporter -1%, TDP1 block -8%, TDP1 cell CPT -6% and TDP1 cell noCPT -7%.
COc1ccccc1Nc1nc2c(S(=O)(=O)c3ccc(C(C)C)cc3)nnn2c2ccsc12 was read as miR-21 reporter 2%, TDP1 block 0%, TDP1 cell CPT -4% and TDP1 cell noCPT -5%.
Screening CC(C)NC1=C(Cl)C(=O)c2ccccc2C1=O returned miR-21 reporter 2%, TDP1 block 0%, uPA generation inconclusive, TDP1 cell CPT 18µM* and TDP1 cell noCPT inconclusive.
Cc1ccc(NC(=O)COC(=O)/C=C/c2c(C)nn(-c3ccc(F)cc3)c2Cl)cc1F was read as miR-21 reporter -2%, TDP1 block 2%, uPA generation 0%, TDP1 cell CPT 1% and TDP1 cell noCPT -19%.
`Cc1cccc(NC(=O)CN2C(=O)CCSc3ccc(S(=O)(=O)N4CCOCC4)cc32)c1C` gave miR-21 reporter -6%, TDP1 block 35µM*, uPA generation -4%, TDP1 cell CPT inconclusive and TDP1 cell noCPT 1%.
O=C(NC(NC1CCS(=O)(=O)C1)C(Cl)(Cl)Cl)c1cccc(Cl)c1 (stereo not given) was read as miR-21 reporter 2%, TDP1 block 4%, uPA generation -2%, TDP1 cell CPT -3% and TDP1 cell noCPT -19%.
CCCCOc1ccc(C(=O)NCC(=O)NC2CCN(Cc3ccccc3)CC2)cc1 was read as miR-21 reporter -5%, TDP1 block 3%, uPA generation 8%, TDP1 cell CPT 23µM* and TDP1 cell noCPT inconclusive.
Screening CCOC(=O)c1nnc2c(-c3ccc(F)cc3)c(C)nn2c1N returned miR-21 reporter -14%, TDP1 block 8%, TDP1 cell CPT 6% and TDP1 cell noCPT 2%.
`COc1ccccc1-c1cnn2c(NC3CCCC3)cc(C)nc12` gave miR-21 reporter -67%, uPA generation 0%, TDP1 cell CPT 29µM* and TDP1 cell noCPT 21µM*.
`Cc1nn(-c2ccccc2)c(N)c1Sc1cccc([N+](=O)[O-])c1` gave miR-21 reporter 0%, TDP1 block 5%, uPA generation -15%, TDP1 cell CPT inconclusive and TDP1 cell noCPT inconclusive.
For CC1(C)CC(=O)C2=C(C1)OC1=C(C(=O)CC(C)(C)C1)C2c1ccc(O)cc1O the results were miR-21 reporter inconclusive, TDP1 block -8%, TDP1 cell CPT 2µM* and TDP1 cell noCPT 4µM*.
For Cc1cc(C)c2c(CN3CCCCC3)cc(=O)oc2c1 the results were miR-21 reporter -23%, uPA generation 0%, TDP1 cell CPT 4% and TDP1 cell noCPT -19%.
Screening O=C(Nc1ccc(F)cc1F)N1CCCN(c2ccc(C(F)(F)F)cn2)CC1 returned miR-21 reporter 28%, uPA generation 14%, TDP1 cell CPT inconclusive and TDP1 cell noCPT inconclusive.
For Cc1ccc(CCNC(=O)Cn2ccc3cc(S(=O)(=O)N4CCCC4)ccc32)cc1 the results were miR-21 reporter 9%, TDP1 block 1%, uPA generation 0%, TDP1 cell CPT inconclusive and TDP1 cell noCPT 23µM*.
Screening CC(=O)Oc1ccc(N2C(=O)C3C(C2=O)C(C(=O)c2ccc(Cl)cc2)N2CCCC32)cc1 (stereo not given) returned miR-21 reporter 17%, TDP1 block 1%, uPA generation -2%, TDP1 cell CPT inconclusive and TDP1 cell noCPT 18µM*.
`CC(C)(C)CC(C)(C)c1ccc(O)c(CN2CCN(CCC#N)CC2)c1` gave miR-21 reporter 16%, TDP1 block 7%, uPA generation 6%, TDP1 cell CPT inconclusive and TDP1 cell noCPT 23µM*.
For CC(C)COc1cccc(C(=O)Nc2cc(S(=O)(=O)N3CCOCC3)ccc2N2CCCC2)c1 the results were uPA generation -7%, TDP1 cell CPT inconclusive and TDP1 cell noCPT 21µM*.
`C=CC[C@H](CC(=O)NCCO)C(=O)N[C@H](COC(=O)[C@@H](CC=C)Cc1ccc(F)cc1)C(C)(C)C` gave TDP1 block 2%, uPA generation 0%, TDP1 cell CPT inconclusive and TDP1 cell noCPT 18µM*.
For O=C(CSCC(=O)Nc1nc(-c2ccc3c(c2)OCO3)cs1)Nc1nccs1 the results were miR-21 reporter -6%, uPA generation 6%, TDP1 cell CPT 12µM* and TDP1 cell noCPT 26µM*.
Screening CCOC(=O)c1c(C)[nH]c(C)c1C(=O)COC(=O)c1cccnc1Cl returned TDP1 block 1%, uPA generation -3%, TDP1 cell CPT 0% and TDP1 cell noCPT -1%.
Screening Cc1ccc(N=C2C(=O)Nc3ccc(Br)cc32)cc1 returned miR-21 reporter 15%, uPA generation -15%, TDP1 cell CPT 18µM* and TDP1 cell noCPT 12µM*.
For CCOC(=O)N=Nc1c2ccccc2c2nc3no[nH]c3nc12 the results were miR-21 reporter inconclusive, TDP1 block 0%, uPA generation -16%, TDP1 cell CPT 0.41µM* and TDP1 cell noCPT 1.3µM*.
CCOC(=O)c1c(C)[nH]c(CCC(=O)Nc2ccccc2OCC)c1C was read as miR-21 reporter -2%, TDP1 block 5%, TDP1 cell CPT inconclusive and TDP1 cell noCPT 23µM*.
`CCOC(=O)C1CCCN(C(=O)CCCn2nnnc2CN2CCC(C)CC2)C1` (stereo not given) gave miR-21 reporter 2%, TDP1 block 0%, uPA generation 4%, TDP1 cell CPT -12% and TDP1 cell noCPT 11%.
Screening COCCNC(=O)C(c1ccc(C)o1)N(C(=O)C(=O)NC1CCCCC1)c1ccc(F)cc1 (stereo not given) returned miR-21 reporter -3%, TDP1 block 0%, uPA generation 0%, TDP1 cell CPT 7% and TDP1 cell noCPT -19%.
Screening COc1ccc(Nc2cc(C)nc3ccc(C)cc23)cc1 returned TDP1 cell CPT inconclusive and TDP1 cell noCPT 16µM*.
CC(C#N)(NC(=O)CN1CCN(S(=O)(=O)c2ccccc2C#N)CC1)C1CC1 (stereo not given) was read as TDP1 block 1%, uPA generation 0%, TDP1 cell CPT -6% and TDP1 cell noCPT -27%.

Screening data (PubChem BioAssay)
